Source: doi:10.1101/2024.03.05.583629

Target: pT7_6His-AlfaTag-ZIF268 (human, UniProt P18146 335-423)
Test: PADIT-seq
Details: dsDNA, one strand shown

Sequence	binding signal
CTCGAGGATATCAAGATCTGGCCTCGGCCGCACACGCGGAACCTCTAGCTAGCCGACTCACTATAGGGATAATCGCCCTGAGCAAAGACC	0.422 ± 0.0927 log2FC
CTCGAGGATATCAAGATCTGGCCTCGGCGCGCGTGCGGGAACCTCTAGCTAGCCGACTCACTATAGGGATAATCGCCCTGAGCAAAGACC	0.0362 ± 0.119 log2FC
CTCGAGGATATCAAGATCTGGCCTCGGCGCGAGCGCGGGAACCTCTAGCTAGCCGACTCACTATAGGGATAATCGCCCTGAGCAAAGACC	0.0892 ± 0.102 log2FC
CTCGAGGATATCAAGATCTGGCCTCGGCGCGTGCGCGGGAACCTCTAGCTAGCCGACTCACTATAGGGATAATCGCCCTGAGCAAAGACC	0.264 ± 0.107 log2FC
CTCGAGGATATCAAGATCTGGCCTCGGCCGCCCATGGGGAACCTCTAGCTAGCCGACTCACTATAGGGATAATCGCCCTGAGCAAAGACC	0.0348 ± 0.099 log2FC
CTCGAGGATATCAAGATCTGGCCTCGGCGGGTGGGCGGGAACCTCTAGCTAGCCGACTCACTATAGGGATAATCGCCCTGAGCAAAGACC	1.66 ± 0.0839 log2FC
